Laboratory results as given in PubChem BioAssay AID1159580 (chemical genetic matrix, 2015).
Where “and” joins values, the source holds several entries; their conditions need not be identical. Identical values can stand only once. The campaign covered roughly 5,500 compounds. About 2,000 (36%) were called active. Roughly 18% stayed inconclusive and do not appear here. Rule as the data show it: active = normalized growth mostly below about 0.91 (no sharp cut-off); inconclusive = no clear call, values can overlap the other calls; inactive = mostly above about 0.92. This is one part of the list.

Experiment: chemical genetic growth profiling, strain panel (AID 1159580);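 also: tested at 20 µM; growth read once vehicle control cultures reached saturation at 30 °C; 1 = growth at the plate median or of vehicle wells; lower values mean less growth of the strain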
Conditions: S. cerevisiae deletion strains, growth OD

Measured: normalized growth

CC(C(=O)O)c1ccc(C(=O)c2cccs2)cc1 (configuration not stated)
inactive: locus YAL021C, strain ccr4, active compounds read low 1.02 | locus YAL026C, strain drs2, active compounds read low 1.01 | locus YAL030W, strain snc1, active compounds read low 1 | locus YBL061C, strain skt5, active compounds read low 1 | locus YBR009C, strain hhf1, active compounds read low 1.01 | locus YBR021W, strain FUR4, active compounds read low 0.987 | locus YBR023C, strain chs3, active compounds read low 0.995 | locus YBR171W, strain sec66, active compounds read low 0.985 | locus YBR229C, strain ROT2, active compounds read low 1.01 | locus YBR231C, strain swc5, active compounds read low 1 | locus YBR279W, strain paf1, active compounds read low 0.996 | locus YCL011C, strain gbp2, active compounds read low 1.01 | locus YCL016C, strain dcc1, active compounds read low 0.998 | locus YCL029C, strain bik1, active compounds read low 1.01 | locus YCL061C, strain MRC1, active compounds read low 1.01 | locus YCL069W, strain vba3, active compounds read low 0.997 | locus YCR088W, strain abp1, active compounds read low 0.996 | locus YDL005C, strain med2, active compounds read low 0.995 | locus YDL035C, strain GPR1, active compounds read low 1.01 | locus YDL040C, strain nat1, active compounds read low 0.998 | locus YDL074C, strain BRE1, active compounds read low 1 | locus YDL101C, strain DUN1, active compounds read low 1.01 | locus YDL134C, strain PPH21, active compounds read low 1 | locus YDL185W, strain tfp1, active compounds read low 0.999 | locus YDL192W, strain arf1, active compounds read low 1.01 | locus YDR001C, strain nth1, active compounds read low 0.993 | locus YDR069C, strain doa4, active compounds read low 0.994 | locus YDR101C, strain arx1, active compounds read low 1 | locus YDR137W, strain rgp1, active compounds read low 0.963 | locus YDR159W, strain sac3, active compounds read low 0.991 | locus YDR162C, strain NBP2, active compounds read low 1.01 | locus YDR195W, strain ref2 0.976 | locus YDR297W, strain sur2, active compounds read low 0.999 | locus YDR318W, strain mcm21, active compounds read low 1.02 | locus YDR334W, strain swr1, active compounds read low 0.989 | locus YDR335W, strain msn5, active compounds read low 1.01 | locus YDR388W, active compounds read low 1.02 | locus YDR392W, strain spt3, active compounds read low 1.03 | locus YDR502C, strain sam2, active compounds read low 1.03 | locus YEL003W, strain gim4, active compounds read low 0.987 | locus YEL037C, strain rad23, active compounds read low 1 | locus YEL061C, strain CIN8 (second series), active compounds read low 1 | locus YEL061C, strain CIN8, active compounds read low 1 | locus YER015W, strain faa2, active compounds read low 0.989 | locus YER016W, strain bim1, active compounds read low 1.02 | locus YER110C, active compounds read low 1.02 | locus YER111C, strain swi4, active compounds read low 0.985 | locus YER155C, strain BEM2 (second series), active compounds read low 1 | locus YER155C, strain BEM2, active compounds read low 0.992 | locus YER167W, strain BCK2, active compounds read low 1 | locus YFR010W, strain ubp6, active compounds read low 0.991 | locus YGL078C, strain dbp3, active compounds read low 1.01 | locus YGL086W, strain mad1, active compounds read low 1 | locus YGL167C, strain pmr1, active compounds read low 0.994 | locus YGL173C, strain kem1, active compounds read low 0.993 | locus YGL227W, strain vid30, active compounds read low 0.99 | locus YGL240W, strain doc1, active compounds read low 1 | locus YGL248W, strain PDE1, active compounds read low 1.01 | locus YGL253W, strain hxk2, active compounds read low 1.01 | locus YGR135W, strain pre9, active compounds read low 1.01 | locus YGR252W, strain gcn5, active compounds read low 1 | locus YHR013C, strain ard1, active compounds read low 0.989 | locus YHR027C, strain rpn1, active compounds read low 1.01 | locus YHR030C, strain SLT2, active compounds read low 0.998 and 1 | locus YHR079C, strain IRE1 (second series), active compounds read low 1.01 | locus YHR079C, strain IRE1, active compounds read low 0.999 | locus YHR094C, strain hxt1, active compounds read low 1.01 | locus YHR129C, strain ARP1, active compounds read low 1 | locus YHR142W, strain chs7, active compounds read low 0.995 | locus YHR200W, strain rpn10, active compounds read low 1.01 | locus YIL066C, strain RNR3, active compounds read low 1.01 | locus YIL073C, strain SPO22, active compounds read low 1.07 | locus YIL125W, strain kgd1, active compounds read low 1.01 | locus YIR030C, strain dcg1, active compounds read low 1.01 | locus YJL092W, strain hpr5, active compounds read low 0.996 | locus YJL095W, strain BCK1 (second series), active compounds read low 1 | locus YJL095W, strain BCK1, active compounds read low 1 and 0.971 | locus YJL115W, strain asf1, active compounds read low 0.995 | locus YJL129C, strain trk1, active compounds read low 0.982 | locus YJL134W, strain LCB3, active compounds read low 1 | locus YJL154C, strain vps35, active compounds read low 0.99 | locus YJL164C, strain tpk1, active compounds read low 1.03 | locus YJL166W, strain qcr8, active compounds read low 0.99 | locus YJL168C, strain set2, active compounds read low 1.01 | locus YJL187C, strain SWE1 (second series), active compounds read low 1.01 | locus YJR043C, strain POL32, active compounds read low 0.982 | locus YJR066W, strain TOR1, active compounds read low 0.952
